# Activity calls are given as the source filed them. How the source made its calls: active means hit-call score of the fitted dose curve at least 0.9, where 1 is the maximum; inactive means score below 0.9.
# Target: human JAK2 Tyrosine Kinase, JAK2 (gene 3717) (UniProt O60674)
# Test: ERF_FR_ENZ_hJAK2: Eurofins (ERF) Enzymatic Radiometric [Km ATP] KinaseProfiler LeadHunter Assay for human JAK2 Tyrosine Kinase
# Method: ERF_FR_ENZ_hJAK2 is a biochemical, single-readout assay that uses extracted gene-proteins in a cell-free assay. Measurements were taken 1 hour after chemical dosing in a 96-well plate. See JAK2 Human TK Kinase Enzymatic LANCE Assay [Km ATP], Cerep.ERF_FR_ENZ_hJAK2 is an assay component calculated from the ERF_FR_ENZ_hJAK2 assay. It is designed to measure enzyme activity using a type of enzyme reporter as detected by fluorescence intensity with LANCE technology.Data from the assay component ERF_FR_ENZ_hJAK2 was analyzed at the assay endpoint, ERF_FR_ENZ_hJAK2, in the positive analysis fitting direction relative to DMSO as the negative control and baseline of activity. Using a type of enzyme reporter, loss-of-signal activity can be used to understand changes in enzymatic activity as they relate to gene JAK2. To generalize the intended target to other relatable targets, this assay endpoint is annotated to the kinase intended target family, where the subfamily is non-receptor tyrosine kinase.
# JAK2 (h) is incubated with 8 mM MOPS pH 7.0, 0.2 mM EDTA, 100 uM […], 10 mM MgAcetate and [gamma-33P]-ATP (specific activity and concentration as required). The reaction is initiated by the addition of the Mg/ATP mix. After incubation for 40 minutes at room temperature, the reaction is stopped by the addition of phosphoric acid to a concentration of 0.5%. […]
# Chain of human JAK2 Tyrosine Kinase, JAK2 (gene 3717) (O60674 whole entry, looked up): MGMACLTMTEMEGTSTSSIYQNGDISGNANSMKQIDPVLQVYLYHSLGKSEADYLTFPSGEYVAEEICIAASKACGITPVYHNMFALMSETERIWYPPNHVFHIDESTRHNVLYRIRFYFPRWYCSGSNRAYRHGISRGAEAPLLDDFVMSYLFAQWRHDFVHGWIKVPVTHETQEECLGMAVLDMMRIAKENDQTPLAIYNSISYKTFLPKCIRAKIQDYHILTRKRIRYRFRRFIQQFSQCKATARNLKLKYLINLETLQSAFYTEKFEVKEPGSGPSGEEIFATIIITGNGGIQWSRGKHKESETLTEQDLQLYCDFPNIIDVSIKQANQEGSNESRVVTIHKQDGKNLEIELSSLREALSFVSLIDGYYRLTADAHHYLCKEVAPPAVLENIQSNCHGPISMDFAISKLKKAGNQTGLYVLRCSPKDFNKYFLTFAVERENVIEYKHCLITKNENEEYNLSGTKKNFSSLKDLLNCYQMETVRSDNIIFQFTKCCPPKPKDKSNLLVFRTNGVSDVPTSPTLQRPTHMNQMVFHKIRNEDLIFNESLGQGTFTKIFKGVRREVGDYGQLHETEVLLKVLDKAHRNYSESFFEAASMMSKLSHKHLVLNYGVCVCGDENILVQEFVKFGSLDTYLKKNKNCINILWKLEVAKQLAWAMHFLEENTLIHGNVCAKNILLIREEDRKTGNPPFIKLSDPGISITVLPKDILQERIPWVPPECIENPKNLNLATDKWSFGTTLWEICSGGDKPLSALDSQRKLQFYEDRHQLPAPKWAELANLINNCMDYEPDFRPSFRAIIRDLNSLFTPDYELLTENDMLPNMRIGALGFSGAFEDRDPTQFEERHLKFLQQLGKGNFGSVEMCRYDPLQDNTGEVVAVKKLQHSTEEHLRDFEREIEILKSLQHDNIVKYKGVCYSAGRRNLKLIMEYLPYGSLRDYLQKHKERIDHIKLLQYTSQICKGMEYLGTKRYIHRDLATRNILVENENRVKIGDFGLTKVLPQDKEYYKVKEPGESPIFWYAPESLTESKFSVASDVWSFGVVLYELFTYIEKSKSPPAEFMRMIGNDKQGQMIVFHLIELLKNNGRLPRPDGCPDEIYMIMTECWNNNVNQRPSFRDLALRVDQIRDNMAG
row,Compound,AC50
1,O=C(/C=C/c1ccc(O)cc1)CC(=O)/C=C/c1ccc(O)cc1,2510 nM (active)

# From PubChem BioAssay AID2284099 (EPA ToxCast)
